DAGLB inhibitor = diacylglycerol lipase beta (human) inhibition | Q8NCG7 | HEK293T DAGLB membrane lysate, EnzChek fluorogenic substrate | AID 504411 | inhibition, % at 5.17 µM | 340,000 tested, 0.059% active; in the data active = inhibition above about 34%;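 note: 0% = enzyme with vehicle and 100% = wells lacking enzyme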
PAFAH2 inh = inhibitors of human PAFAH2; Q99487; 340,000 tested, 0.99% active; recombinant PAFAH2, FP-rhodamine activity probe, fluorescence polarization; inhibition, % at 3.39 µM;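 active = inhibition above the mean over all tested compounds plus 3 SD, cut at about 30% in these data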;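 note: inhibitors block probe labeling of enzyme so polarization drops; 0% = enzyme with DMSO and 100% = wells lacking PAFAH2 protein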
HTRA1 inhibitor = HTRA1 (human) protease inhibition | recombinant HTRA1, FP-rhodamine activity-based probe, fluorescence polarization | inhibition, % at 5.96 µM | 340,000 tested, 0.5% active | AID 504803; in the data active = inhibition above about 36%;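 note: 0% = enzyme with DMSO and 100% = wells lacking enzyme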
PAFAH1B3 inh = inhibitors of human PAFAH1B3; 340,000 tested, 0.28% active; recombinant PAFAH1B3, FP-rhodamine probe, fluorescence polarization; inhibition, % at 3.39 µM;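 active = inhibition above the screen-wide average of all tested compounds plus 3 SD, cut at about 25% in these data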;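 note: 0% = enzyme with DMSO only and 100% = wells lacking PAFAH1B3 protein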
Target sequence (Q15102 whole entry, looked up): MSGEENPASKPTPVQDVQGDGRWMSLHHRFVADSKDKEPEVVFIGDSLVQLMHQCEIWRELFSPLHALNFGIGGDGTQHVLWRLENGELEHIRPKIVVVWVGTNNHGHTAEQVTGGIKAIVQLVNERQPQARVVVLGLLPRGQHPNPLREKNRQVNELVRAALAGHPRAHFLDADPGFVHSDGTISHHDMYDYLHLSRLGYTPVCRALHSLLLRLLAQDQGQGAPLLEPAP
PAFAH1B2 FP inh = inhibitors of human PAFAH1B2. inhibition, % at 3.39 µM. AID 492953. 340,000 tested, 1.2% active. recombinant PAFAH1B2, FP-rhodamine activity probe, fluorescence polarization. P68402;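 active = inhibition above the mean of all tested compounds plus 3 SD, cut at about 24% in these data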;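 note: 0% = enzyme with DMSO and 100% = wells lacking PAFAH1B2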
pPAFAH inh = pPAFAH (human) enzyme inhibition | Q13093 | recombinant pPAFAH, FP-rhodamine probe fluorescence polarization | inhibition, % at 3.39 µM | 330,000 tested, 1.5% active;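 active = inhibition above the mean inhibition across the screen plus 3 SD, cut at about 25% in these data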;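 note: inhibitors block binding of the rhodamine activity-based probe so polarization drops; 0% = enzyme with DMSO and 100% = wells lacking pPAFAH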
Target sequence (Q13093 whole entry, looked up): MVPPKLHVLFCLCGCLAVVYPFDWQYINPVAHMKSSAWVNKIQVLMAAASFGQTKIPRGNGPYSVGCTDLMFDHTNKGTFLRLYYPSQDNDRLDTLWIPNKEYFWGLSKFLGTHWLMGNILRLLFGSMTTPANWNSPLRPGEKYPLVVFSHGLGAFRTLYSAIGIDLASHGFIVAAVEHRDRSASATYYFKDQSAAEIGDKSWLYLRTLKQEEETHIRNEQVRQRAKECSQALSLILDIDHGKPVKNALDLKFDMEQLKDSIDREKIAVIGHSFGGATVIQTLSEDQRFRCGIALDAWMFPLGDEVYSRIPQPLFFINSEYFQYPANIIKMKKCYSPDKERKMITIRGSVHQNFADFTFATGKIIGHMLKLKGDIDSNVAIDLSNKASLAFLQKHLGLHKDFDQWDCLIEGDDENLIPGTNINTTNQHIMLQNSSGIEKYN
* = called active by the depositor; x = no result given. Most compounds without a hit are left out; they make up all but 2.8% or so of the library.

SMILES	DAGLB inhibitor	PAFAH2 inh	HTRA1 inhibitor	PAFAH1B3 inh	PAFAH1B2 FP inh	pPAFAH inh
COC/C=C/C1=CC2=CC(=O)C(C)(OC(=O)c3cnc4ccccc4n3)C(=O)C2=CN1CCCCO (stereo not drawn)	0.6	7.6	-1.2	1.9	-4.9	6.9
COc1ccccc1NC(=O)COC(=O)/C=C/c1ccccc1[N+](=O)[O-]	-5.0	11.6	3.8	8.3	3.3	25.9*
O=C(Nc1ccc(Br)cc1)c1cccc(S(=O)(=O)Nc2ccccn2)c1	1.1	0.9	-8.3	4.8	0.2	-8.9
Cc1ccc(S(=O)(=O)Nc2ccc3c(c2)nc2n3CCN(Cc3ccccc3)C2)cc1	-0.6	-22.6	-8.7	4.1	11.0	5.8
CCCc1nnc(NC(=O)CCC(=O)N2CCN(S(=O)(=O)c3ccc(C)cc3)CC2)s1	-0.2	6.7	8.8	8.2	10.2	3.8
Cc1ccc(-c2cn(-c3ccccc3)c(SCC(N)=O)n2)cc1C	-1.4	8.3	-10.0	1.7	-4.2	30.4*
Cc1ccc([N+](=O)[O-])cc1NC(=O)Cc1cccs1	2.8	0.5	4.4	2.0	-1.9	26.6*
CCC(C)NS(=O)(=O)c1ccc(S(=O)(=O)N(CC(=O)Nc2ccccc2)CC2CCCO2)cc1 (stereo not drawn)	0.4	-2.1	-6.2	-5.2	-3.1	31.1*
CC(C)C(NC(=O)CC12CC3CC(CC(C3)C1)C2)C(=O)O (stereo not drawn)	-5.3	4.7	3.0	3.8	24.9*	1.6
N/C(=N\OC(=O)CCCOc1ccccc1)c1ccc(Br)cc1	-29.2	3.6	-7.6	2.8	80.8*	-0.5
CC(C)[N+]1=C2C=CC=CC=C2SC12C([N+](=O)[O-])=CC(=[N+]([O-])[O-])C=C2[N+](=O)[O-] (stereo not drawn)	6.0	8.0	13.8	-1.9	2.1	6.8
COc1ccc(NC(=O)CN(C)C(=O)CNC(=O)c2ccc(C)s2)cc1	-0.8	2.4	1.3	2.7	2.7	2.3
Cc1ccc(NCc2ccccc2O)cc1	-1.6	-2.2	4.4	1.2	4.4	3.8
O=C(COC(=O)c1ccc([N+](=O)[O-])o1)NCc1ccc2c(c1)OCO2	-4.6	9.0	19.1	9.2	2.2	-2.0
Cc1ccnc(NCc2cc(Cl)cc(Cl)c2O)c1	-2.7	x	3.2	x	x	x
O=C(O)c1cccc(Cn2c(Cl)c(/C=N/NC(=O)c3ccccc3)sc2=O)c1	2.4	-0.3	2.5	3.4	4.0	7.7
Cc1c(NC(=O)/C(C#N)=C/c2ccc(-c3ccccc3Cl)o2)c(=O)n(-c2ccccc2)n1C	4.5	1.8	-21.9	8.1	-1.1	27.4*
CCCNC(=O)CS(=O)(=O)c1ccccc1	-3.5	-4.7	1.3	4.7	1.8	2.3
COCc1ccc(-c2c(-c3ccc(OC)cc3)oc(=O)c3cc(OC)c(OC)cc23)cc1	-9.6	-4.3	-11.2	-12.4	-4.0	3.5
COc1cccc(-c2c(C#N)c(N)nc3c2c(C)nn3-c2ccccc2)c1O	-0.5	-4.5	-22.5	1.4	-1.5	0.4
Cc1ccc(S(=O)(=O)/N=C2\SC(CC(=O)Nc3ccc(F)cc3)C(=O)N2c2ccccc2)cc1 (stereo not drawn)	-3.3	-5.3	-33.9	-1.3	32.1*	3.0
CCC(NC(=O)c1cc(COc2cncc(Cl)c2)on1)c1ccc(C)cc1 (stereo not drawn)	-1.8	-3.2	-22.9	0.9	27.9*	5.2
Cc1ccc(CNC(=O)Nc2ccc(Cl)cc2)cc1	-4.8	-1.2	-2.9	0.2	64.6*	0.9
O=C(COC(=O)Cc1ccccc1F)Nc1ccc(SC(F)F)cc1	-7.4	3.2	3.9	2.7	0.4	26.4*
N#Cc1c(CSCC(=O)O)cc(=O)n2c1[nH]c1ccccc12	-6.2	3.1	7.1	6.8	1.9	26.6*
SMILES	DAGLB inhibitor	PAFAH2 inh	HTRA1 inhibitor	PAFAH1B3 inh	PAFAH1B2 FP inh	pPAFAH inh
CN(CC(=O)Nc1ccccc1Br)C(=O)c1ccc2c(=O)n3c(nc2c1)CCC3	-0.6	7.5	4.5	-2.2	-0.1	3.2
CN(CC(=O)Nc1ccc(C#N)cc1)Cc1ccc(Cl)cc1	-1.0	7.6	-10.0	15.6	31.3*	1.6
COC/C=C/C1=CC2=CC(=O)C(C)(OC(=O)C3CCCC3)C(=O)C2=CO1 (stereo not drawn)	15.3	15.6	28.0	6.0	-4.7	24.3
CC1Cn2c(nc(=O)c3c2NCN(CCc2ccccc2)C3)S1 (stereo not drawn)	0.2	-0.6	-4.3	10.8	-0.1	2.7
CCOC(=O)N1CCN(C(=O)c2ccc3c(=O)n(CCC4=CCCCC4)c(=S)[nH]c3c2)CC1	4.3	8.7	0.5	3.2	24.8*	5.5
COc1ccc(/C=C/C(=O)CCC(=O)O)cc1	-0.6	3.2	3.8	3.9	7.0	0.3
CC(Sc1ccc(Br)cc1)C(N)=O (stereo not drawn)	-3.5	6.4	-1.2	3.8	36.9*	4.9
O=C(COC(=O)/C=C/c1ccc(S(=O)(=O)N2CCOCC2)cc1)NCc1ccc2c(c1)OCO2	-2.5	12.1	-3.5	-3.9	3.8	7.4
CCN(CC(=O)Nc1ccc(NC(C)=O)cc1)Cc1c(O)ccc2cc(Br)ccc12	0.9	-3.6	9.1	8.3	67.8*	7.6
CCC1(c2ccccc2)NC(=O)N(CC(=O)NCC2COc3ccccc3O2)C1=O (stereo not drawn)	2.0	2.8	-3.5	8.6	5.9	x
COC(=O)Cc1c(O)ccn(Cc2ccc(Cl)c(Cl)c2)c1=O	-2.5	6.7	0.3	13.9	28.2*	4.8
Cc1ccc(CSc2nnc(NC(=O)C3COc4ccccc4O3)s2)cc1 (stereo not drawn)	4.0	9.9	-11.6	12.2	30.5*	6.5
O=C(CSc1n[nH]c(=O)n1Cc1ccco1)Nc1ccccc1Cl	-0.4	3.5	5.9	11.3	1.9	-1.4
CCCCNC(=O)CCSc1ccc(C)cc1	1.5	-1.5	-5.0	3.6	13.4	2.4
CCS(=O)(=O)N1CCC(NC(=O)C(Cc2cccc(OC)c2OC)NC(C)=O)CC1 (stereo not drawn)	1.8	2.8	9.9	8.6	-1.7	x
COC(=O)c1cc(NC(=O)Cc2cccs2)cc(C(=O)OC)c1	-0.9	8.9	-8.9	11.3	5.3	26.4*
O=C(Nc1ccc(S(=O)(=O)Nc2nccs2)cc1)c1nn(-c2ccc(F)cc2)ccc1=O	-1.0	24.0	8.2	7.2	1.3	26.3*
Cc1oc2c(c1C(=O)NCc1cccnc1)C(=O)c1ccccc1C2=O	x	x	x	x	x	1.0
Nc1ccc(N=Nc2ccccc2)c2ccccc12	3.3	4.9	7.0	5.8	2.1	16.4
CCOc1ccccc1C(=O)NCC(=O)NCCSc1ccc(Br)cc1	-9.0	-4.1	-4.3	3.7	27.8*	x
CCOC(=O)CC(=O)NC(CC(=O)OC)c1ccc(C(C)C)cc1 (stereo not drawn)	0.9	6.3	5.1	6.1	28.5*	-0.3
COCC1CCCCN1Cc1cn[nH]c1-c1ccc2cc(OC)ccc2c1 (stereo not drawn)	2.2	-4.4	-13.5	4.2	-0.3	-3.3
COc1ccccc1C(=O)ON=C1c2ccccc2-c2ccccc21	-10.0	57.0*	-54.0	4.0	1.1	29.2*
